AMA1 RON2 block: qHTS for Inhibitors of AMA1-RON; Towards Development of Antimalarial Drug Lead: Primary Screen. Plasmodium falciparum AMA1 (3D7) - RON2 peptide interaction. AID 720542, 2013. 360,000 tested, 0.2% active. AlphaScreen AMA1-biotinylated RON2 peptide binding. Potency, µM (highest dose often 58.2 µM), without a hit: at the highest dose activity change, negative = inhibition, usual class: inhibitors;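 also: 0% = vehicle wells and -100% = peptide control; nearly all actives have a fitted effect of over 45% in size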
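AMA1 (3D7) with his tag at 25 nM final met compounds first, then biotinylated RON2 peptide at 25 nM; detection used donor plus acceptor beads, 10 µg/mL apiece, read by AlphaScreen after 30 min at room temperature.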
Pf growth 96h: Primary qHTS for delayed death inhibitors of the malarial parasite plastid, 96 hour incubation; P. falciparum luciferase reporter growth, 96 h; Potency, µM (titrated, usually from 28.7 µM), without a hit: at the highest dose activity change, negative = inhibition, actives largely listed as inhibitors; 320,000 tested, 6.9% active; AID 504834, 2011
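Two parasite generations (96 h, 37 C, 5% CO2) of compound exposure in infected erythrocytes (0.05% parasitemia, 2% hematocrit). Luciferase-reporter P. falciparum; decreased luminescence indicates inhibited growth, aimed at apicoplast-acting delayed death.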
Pf growth 48h: Primary qHTS for delayed death inhibitors of the malarial parasite plastid, 48 hour incubation. P. falciparum luciferase growth in erythrocytes, 48 h. Potency, µM (top dose mostly 28.7 µM), inactives show at the highest dose activity change, negative = inhibition, actives largely listed as inhibitors. 310,000 tested, 5.9% active. AID 504832, 2011
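Growth was read as firefly luciferase luminescence after a 48 h, 37 C, 5% CO2 exposure of compounds to reporter-bearing P. falciparum cultures (0.1% parasitemia, 2% hematocrit final) in Albumax-supplemented RPMI 1640.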
HCV inh: qHTS Assay for Inhibitors of Hepatitis C Virus (HCV); Huh7.5.1 HCVcc-Cre infection, luciferase reporter, 44 h; Potency, µM (titrated, usually from 41.8 µM), for the others: top-dose activity change, negative = inhibition, usual class: inhibitors; 340,000 tested, 3.4% active; AID 651820, 2012
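HCVcc-Cre virus at an moi near 0.5 was added right after compound to cells cultured 4 h from seeding (1,000 cells/well). Luciferase activity was determined 44 h later, 15 min after substrate addition at RT.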
Numbers without * were called inactive; ? = inconclusive; . = no result shown; [ ] = dose if it differs, or a comment. Rows were chosen to be rich in hits. Some 11% of all compounds tested hit in one or more screens of this group. Calls follow the shape of the dose curve; as a rule, active = well fitted curve in the direction sought with a large enough effect; inconclusive = small, poorly fitted or top-dose-only effect, or another doubt; inactive = no such curve, though single readings can be large; an effect the other way counts as inactive or inconclusive. Unless noted, % is scaled to controls: 0 for no effect and ±100 for the full control effect; potency is read from the fitted curve at half-maximal effect.

SMILES	AMA1 RON2 block	Pf growth 96h	Pf growth 48h	HCV inh
c1ccc(N2CCN(c3c4c(nc5ncnn35)CCC4)CC2)cc1	-3%	?	13%	?
Cc1cccc(N(CC(=O)NCCSc2ccccn2)S(=O)(=O)c2ccccc2)c1	-7%	?	?	?
CC(NC(=S)Nc1ccccc1C(F)(F)F)C1CC2CCC1C2 (stereo unspecified)	25%	0%	?	?
Cc1nc(S(=O)(=O)c2ccc(Cl)cc2)c(N(C)C)o1	-5%	58%	32%	9%
COc1ccc(S(=O)(=O)N2CCc3ccccc32)cc1C(=O)Nc1cccnc1	24%	2.9µM*	?	-13%
CC(C)CC(=O)N1CCN(S(=O)(=O)c2ccccc2)CC1	2%	13%	.	-1%
CCCNC(=O)N1CCC(n2nccc2NC(=O)CCOc2ccccc2)CC1	22%	?	6%	10%
Cc1ccc(S(=O)(=O)n2ccc3c2CCCC3=O)cc1	0%	-1%	-20%	2%
Cn1c(=O)c(C#N)c(-c2ccc(F)cc2)c2cc(C(=O)c3cc(Cl)cc(Cl)c3O)cnc21	-7%	?	?	11µM*
COc1ccc(NCc2nc3ccccc3n2CCOc2ccc(C)cc2)cc1	?	35%	-1%	8.9µM*
Cc1ccc(NC(=O)c2ccc(-n3cncn3)c([N+](=O)[O-])c2)cc1	9%	?	?	?
NC1=NC[C@H](Cc2ccc(O)cc2)N1CCCCC1CCCCC1	-4%	2.1µM*	2.1µM*	4%[8.37 µM]
CN(C)S(=O)(=O)c1ccc(SCC(=O)Nc2cccc(S(=O)(=O)N3CCCC3)c2)nc1	3%	.	.	?
O=c1[nH]c(CN2CCN(c3ccc(O)cc3)CC2)nc2scc(-c3ccc(Cl)cc3)c12	16%	?	3.7µM*	6.3µM*
Cn1c(N2CCCCC2)nc2c1c(=O)[nH]c(=O)n2C	-2%	10µM*	0%	-1%
Oc1c(C(Nc2nccs2)c2ccc(C(F)(F)F)cc2)ccc2cccnc12 (stereo unspecified)	1%	-73%	0.37µM*	?
N#Cc1ccc(C(=O)N2CCCC(c3cc(C(=O)NCc4cccnc4)no3)C2)cc1 (stereo unspecified)	-9%	.	.	.
C/C(CC(=O)Nc1ccccn1)=N\NC(=O)c1ccc2ccccc2c1	53%	1.9µM*	24%	2%
Cc1ccc2[nH]c3c(NCCN4CCOCC4)ncnc3c2c1	-3%	29%	4.1µM*	-25%
C=CCn1nc(C(=O)Nc2ccc(OC)cc2)cc1-c1sc(NC(=O)c2ccccc2)nc1C	-20%	.	.	.
COc1ccc(/C=C/CN2CCCC(CO)(Cc3cccc(Cl)c3)C2)cc1 (stereo unspecified)	-5%	12%	13µM*	-8%
CCN(C(=O)CN1C(=O)NC2(CCC(C)CC2)C1=O)C1CCCCC1 (stereo unspecified)	-5%	.	.	.
O=C(c1ccc(NC2=NC3CS(=O)(=O)CC3S2)cc1)N(CCO)Cc1ccccc1 (stereo unspecified)	1%	32%	14%	7%
CC1CN(C(=O)c2ccccc2Nc2ccc(SC(F)F)cc2)CC(C)O1 (stereo unspecified)	7%	?	?	-1%
CCOC(=O)[C@@H](C)N(Cc1ccc(OC)cc1)S(=O)(=O)N(Cc1ccccc1)[C@H](C(=O)OC)C(C)C	2%	?	10µM*	?
SMILES	AMA1 RON2 block	Pf growth 96h	Pf growth 48h	HCV inh
COc1ccc(-c2ccc(SCC(=O)NCc3ccco3)nn2)cc1OC	18%	5.2µM*	14%	-1%
Oc1cccc(/C=N/N(Cc2ccccc2)c2ccccc2)c1	?	?	6.6µM*	?
COc1cc(NC(=S)NCCC(c2ccccc2)c2ccccc2)cc(OC)c1	72%	?	13µM*	22µM*
O=C(COc1cccc(NC(=O)c2cccc([N+](=O)[O-])c2)c1)c1ccc(F)cc1	-7%	?	?	?
Cc1cc(C)c(NC(=O)CNC(=O)COC(=O)C2=COCCO2)c(C)c1	-13%	1%	21%	?
CC1CCN(S(=O)(=O)c2cc(C(=O)N3CCN(c4ccccc4)CC3)ccc2Br)CC1	-24%	.	.	.
Cc1ccccc1NC(=O)CN1C(=O)NC(C)(CCc2ccccc2)C1=O (stereo unspecified)	-4%	-22%	13µM*	-4%

Compound activity (PubChem)
